Results taken from PubChem BioAssay AID1159580 (chemical genetic matrix, 2015).
Screen size: about 5,500 compounds; about 2,000 (36%) were called active. About 18% were inconclusive and are not listed. This is one part of the list. Values without a mark were called inactive. No stated cut-off is given here; in the data, active means normalized growth mostly below about 0.91 (no sharp cut-off); inconclusive means no clear call, values can overlap the other calls; inactive means mostly above about 0.92.

Assay: chemical genetic growth profiling, strain panel (AID 1159580);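 further: tested at 20 µM; growth read once vehicle control cultures reached saturation at 30 °C; 1 = growth at the plate median or of vehicle wells; lower values mean less growth of the strain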
Details: growth OD

CCOC(=O)c1c(C)cc(O)c(C=O)c1O
normalized growth (S. cerevisiae deletion strains, locus YJR075W, strain HOC1, hits give low values): 0.272 (active) | normalized growth (S. cerevisiae deletion strains, locus YKL009W, strain mrt4, hits give low values): 0.446 (active) | normalized growth (S. cerevisiae deletion strains, locus YKL068W, hits give low values): 0.799 (active) | normalized growth (S. cerevisiae deletion strains, locus YKL085W, strain MDH1 (second series), hits give low values): 0.528 (active) | normalized growth (S. cerevisiae deletion strains, locus YKL085W, strain MDH1, hits give low values): 0.528 (active) | normalized growth (S. cerevisiae deletion strains, locus YKL160W, strain elf1, hits give low values): 0.655 (active) | normalized growth (S. cerevisiae deletion strains, locus YKL190W, strain CNB1, hits give low values): 0.108 (active) | normalized growth (S. cerevisiae deletion strains, locus YKR001C, strain vps1, hits give low values): 0.103 (active) | normalized growth (S. cerevisiae deletion strains, locus YKR026C, strain gcn3, hits give low values): 0.823 (active) | normalized growth (S. cerevisiae deletion strains, locus YKR091W, strain srl3, hits give low values): 0.851 (active) | normalized growth (S. cerevisiae deletion strains, locus YLL001W, strain dnm1, hits give low values): 0.568 (active) | normalized growth (S. cerevisiae deletion strains, locus YLL026W, hits give low values): 0.706 (active) | normalized growth (S. cerevisiae deletion strains, locus YLL041C, strain sdh2, hits give low values): 0.823 (active) | normalized growth (S. cerevisiae deletion strains, locus YLR027C, strain aat2, hits give low values): 0.593 (active) | normalized growth (S. cerevisiae deletion strains, locus YLR039C, strain RIC1, hits give low values): 0.0958 (active) | normalized growth (S. cerevisiae deletion strains, locus YLR058C, strain SHM2, hits give low values): 0.202 (active) | normalized growth (S. cerevisiae deletion strains, locus YLR102C, strain apc9, hits give low values): 0.221 (active) | normalized growth (S. cerevisiae deletion strains, locus YLR113W, strain HOG1, hits give low values): 0.157 (active) | normalized growth (S. cerevisiae deletion strains, locus YLR221C, strain rsa3, hits give low values): 0.499 (active) | normalized growth (S. cerevisiae deletion strains, locus YLR258W, strain gsy2, hits give low values): 0.681 (active) | normalized growth (S. cerevisiae deletion strains, locus YLR262C, strain YPT6 (second series), hits give low values): 0.153 (active) | normalized growth (S. cerevisiae deletion strains, locus YLR262C, strain YPT6, hits give low values): 0.113 (active) | normalized growth (S. cerevisiae deletion strains, locus YLR268W, strain sec22, hits give low values): 0.091 (active) | normalized growth (S. cerevisiae deletion strains, locus YLR320W, strain mms22, hits give low values): 0.292 (active) | normalized growth (S. cerevisiae deletion strains, locus YLR330W, strain CHS5, hits give low values): 0.176 (active) | normalized growth (S. cerevisiae deletion strains, locus YLR342W, strain FKS1 (second series), hits give low values): 0.159 (active) | normalized growth (S. cerevisiae deletion strains, locus YLR342W, strain FKS1, hits give low values): 0.586 (active) | normalized growth (S. cerevisiae deletion strains, locus YLR357W, strain rsc2, hits give low values): 0.772 (active) | normalized growth (S. cerevisiae deletion strains, locus YLR370C, strain arc18, hits give low values): 0.656 (active) | normalized growth (S. cerevisiae deletion strains, locus YLR371W, strain rom2, hits give low values): 0.158 (active) | normalized growth (S. cerevisiae deletion strains, locus YLR384C, strain iki3, hits give low values): 0.718 (active) | normalized growth (S. cerevisiae deletion strains, locus YLR418C, strain cdc73, hits give low values): 0.13 (active) | normalized growth (S. cerevisiae deletion strains, locus YML016C, strain PPZ1, hits give low values): 0.344 (active) | normalized growth (S. cerevisiae deletion strains, locus YML032C, strain rad52, hits give low values): 0.137 (active) | normalized growth (S. cerevisiae deletion strains, locus YML120C, strain ndi1, hits give low values): 0.652 (active) | normalized growth (S. cerevisiae deletion strains, locus YML124C, strain tub3, hits give low values): 0.262 (active) | normalized growth (S. cerevisiae deletion strains, locus YMR058W, strain fet3, hits give low values): 0.0978 (active) | normalized growth (S. cerevisiae deletion strains, locus YMR078C, strain ctf18, hits give low values): 0.112 (active) | normalized growth (S. cerevisiae deletion strains, locus YMR125W, strain sto1, hits give low values): 0.673 (active) | normalized growth (S. cerevisiae deletion strains, locus YMR129W, hits give low values): 0.722 (active) | normalized growth (S. cerevisiae deletion strains, locus YMR205C, strain PFK2, hits give low values): 0.47 (active) | normalized growth (S. cerevisiae deletion strains, locus YMR223W, strain ubp8, hits give low values): 0.2 (active) | normalized growth (S. cerevisiae deletion strains, locus YMR231W, strain pep5, hits give low values): 0.311 (active) | normalized growth (S. cerevisiae deletion strains, locus YMR263W, strain SAP30, hits give low values): 0.353 (active) | normalized growth (S. cerevisiae deletion strains, locus YMR307W, strain GAS1, hits give low values): 0.133 (active) | normalized growth (S. cerevisiae deletion strains, locus YNL067W, strain RPL9B, hits give low values): 0.201 (active) | normalized growth (S. cerevisiae deletion strains, locus YNL071W, strain lat1, hits give low values): 0.248 (active) | normalized growth (S. cerevisiae deletion strains, locus YNL128W, strain TEP1, hits give low values): 0.237 (active) | normalized growth (S. cerevisiae deletion strains, locus YNL153C, strain GIM3, hits give low values): 0.205 (active) | normalized growth (S. cerevisiae deletion strains, locus YNL183C, strain NPR1, hits give low values): 0.0359 (active) | normalized growth (S. cerevisiae deletion strains, locus YNL209W, strain ssb2, hits give low values): 0.392 (active) | normalized growth (S. cerevisiae deletion strains, locus YNL233W, strain BNI4, hits give low values): 0.153 (active) | normalized growth (S. cerevisiae deletion strains, locus YNL248C, strain rpa49, hits give low values): 0.635 (active) | normalized growth (S. cerevisiae deletion strains, locus YNL250W, strain rad50, hits give low values): 0.514 (active) | normalized growth (S. cerevisiae deletion strains, locus YNL271C, strain bni1, hits give low values): 0.347 (active) | normalized growth (S. cerevisiae deletion strains, locus YNL298W, strain CLA4, hits give low values): 0.382 (active) | normalized growth (S. cerevisiae deletion strains, locus YNL307C, strain MCK1, hits give low values): 0.0757 (active) | normalized growth (S. cerevisiae deletion strains, locus YNL322C, strain KRE1 (second series), hits give low values): 0.797 (active) | normalized growth (S. cerevisiae deletion strains, locus YNL322C, strain KRE1, hits give low values): 0.207 (active) | normalized growth (S. cerevisiae deletion strains, locus YNR049C, strain mso1, hits give low values): 0.796 (active) | normalized growth (S. cerevisiae deletion strains, locus YNR052C, strain pop2, hits give low values): 0.155 (active) | normalized growth (S. cerevisiae deletion strains, locus YOL006C, strain TOP1, hits give low values): 0.137 (active) | normalized growth (S. cerevisiae deletion strains, locus YOL012C, strain htz1): 0.305 | normalized growth (S. cerevisiae deletion strains, locus YOL147C, strain pex11, hits give low values): 0.0808 (active) | normalized growth (S. cerevisiae deletion strains, locus YOR001W, strain rrp6, hits give low values): 0.604 (active) | normalized growth (S. cerevisiae deletion strains, locus YOR061W, strain CKA2, hits give low values): 0.486 (active) | normalized growth (S. cerevisiae deletion strains, locus YOR069W, strain VPS5, hits give low values): 0.255 (active) | normalized growth (S. cerevisiae deletion strains, locus YOR070C, strain gyp1, hits give low values): 0.535 (active) | normalized growth (S. cerevisiae deletion strains, locus YOR080W, strain dia2, hits give low values): 0.642 (active) | normalized growth (S. cerevisiae deletion strains, locus YOR083W, strain WHI5, hits give low values): 0.674 (active) | normalized growth (S. cerevisiae deletion strains, locus YOR106W, strain vam3, hits give low values): 0.358 (active) | normalized growth (S. cerevisiae deletion strains, locus YOR136W, strain idh2, hits give low values): 0.267 (active) | normalized growth (S. cerevisiae deletion strains, locus YOR144C, strain elg1, hits give low values): 0.136 (active) | normalized growth (S. cerevisiae deletion strains, locus YOR184W, strain ser1, hits give low values): 0.0931 (active) | normalized growth (S. cerevisiae deletion strains, locus YOR231W, strain MKK1, hits give low values): 0.142 (active) | normalized growth (S. cerevisiae deletion strains, locus YOR265W, strain rbl2, hits give low values): 0.697 (active) | normalized growth (S. cerevisiae deletion strains, locus YOR270C, strain vph1, hits give low values): 0.263 (active) | normalized growth (S. cerevisiae deletion strains, locus YOR290C, strain snf2, hits give low values): 0.558 (active) | normalized growth (S. cerevisiae deletion strains, locus YOR316C, strain cot1, hits give low values): 0.213 (active) | normalized growth (S. cerevisiae deletion strains, locus YPL051W, strain arl3, hits give low values): 0.225 (active) | normalized growth (S. cerevisiae deletion strains, locus YPL055C, strain LGE1, hits give low values): 0.171 (active) | normalized growth (S. cerevisiae deletion strains, locus YPL078C, strain atp4, hits give low values): 0.558 (active) | normalized growth (S. cerevisiae deletion strains, locus YPL106C, strain sse1, hits give low values): 0.708 (active) | normalized growth (S. cerevisiae deletion strains, locus YPL240C, strain hsp82, hits give low values): 0.75 (active) | normalized growth (S. cerevisiae deletion strains, locus YPL241C, strain CIN2, hits give low values): 0.224 (active) | normalized growth (S. cerevisiae deletion strains, locus YPL256C, strain CLN2, hits give low values): 0.15 (active) | normalized growth (S. cerevisiae deletion strains, locus YPR119W, strain clb2, hits give low values): 0.164 (active) | normalized growth (S. cerevisiae deletion strains, locus YPR141C, strain kar3, hits give low values): 0.704 (active) | normalized growth (S. cerevisiae deletion strains, locus YPR163C, strain tif3, hits give low values): 0.0943 (active) | normalized growth (S. cerevisiae deletion strains, locus YPR167C, strain met16, hits give low values): 0.252 (active) | normalized growth (S. cerevisiae deletion strains, strain wtn01, hits give low values): 0.166 (active) | normalized growth (S. cerevisiae strains, strain wild type, hits give low values): 0.162 (active)
